Compound activity (PubChem BioAssay)
Sfp PPTase inh: blocks B. subtilis Sfp PPTase activity | Q9F4F7 | Biochemical Sfp PPTase activity, qHTS | Potency, µM, hits mostly inhibitors | actives 3.5% (n = 310,000) | AID 1490;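 further: the enzyme is Sfp with the accession as filed and its product quenches rhodamine fluorescence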
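With Hepes-Na pH 7.6 buffer containing 10 mM MgCl2, Sfp (15 nM) modified BHQ-2-YbbR (12.5 uM) using rhodamine-CoA (5 uM). Two reads 30 minutes apart at 525/598 nm yielded each well's rate.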
12-LOX inh: ALOX12 (human) lipoxygenase inhibition; P18054; purified 12hLO, xylenol orange hydroperoxide absorbance; Potency, µM (titrated, usually from 108 µM), actives largely listed as inhibitors; actives 1.1% (n = 580,000)
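Hydroperoxide product was detected by ferrous iron/xylenol orange as the 573 to 405 nm absorbance ratio. Arachidonic acid at 40 uM (final) was turned over for 30 min at room temperature by 150 nM human 12hLO, pH 7.0 Hepes buffer, after 15 min compound preincubation.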
PLK1 PBD inh: inhibitors of human PLK1 polo-box domain binding; P53350; Plk1 PBD binding of FITC phosphopeptide, fluorescence polarization; Potency, µM, usual class: inhibitors; actives 2.8% (n = 360,000); further: series mostly up to about 57 µM; nearly all actives have a fitted effect of over 65% in size
Target sequence (P53350 whole entry, looked up, the tested form may be a part): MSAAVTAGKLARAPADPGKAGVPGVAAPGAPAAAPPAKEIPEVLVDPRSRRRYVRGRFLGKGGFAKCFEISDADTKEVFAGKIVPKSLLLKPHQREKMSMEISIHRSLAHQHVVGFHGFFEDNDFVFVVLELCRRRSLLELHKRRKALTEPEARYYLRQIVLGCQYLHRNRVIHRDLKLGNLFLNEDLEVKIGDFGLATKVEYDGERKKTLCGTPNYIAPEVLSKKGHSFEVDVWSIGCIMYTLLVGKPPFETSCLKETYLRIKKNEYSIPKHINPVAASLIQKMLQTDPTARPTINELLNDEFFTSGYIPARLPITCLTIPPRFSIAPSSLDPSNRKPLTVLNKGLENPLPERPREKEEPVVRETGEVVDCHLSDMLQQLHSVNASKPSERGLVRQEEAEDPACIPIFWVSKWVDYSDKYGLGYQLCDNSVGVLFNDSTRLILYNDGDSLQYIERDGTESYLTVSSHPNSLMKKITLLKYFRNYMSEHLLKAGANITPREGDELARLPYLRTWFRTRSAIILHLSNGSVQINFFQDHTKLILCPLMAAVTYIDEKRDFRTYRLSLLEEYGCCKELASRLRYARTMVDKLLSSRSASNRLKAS
VDR inhibitor: inhibitors of human vitamin D receptor; P11473; VDR-SRC2-3 peptide fluorescence polarization, 2 h; Potency, µM, most hits filed as inhibitors; actives 0.93% (n = 400,000); AID 504847
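After 23 nl compound addition and a short centrifugation, plates sat for 2 hours at ambient temperature; polarization of fluorescence then indicated loss of VDR binding to peptide SRC2-3.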
Numbers stand for hits; i = inactive; ? = inconclusive; nt = no result given; ! = not active in a repeat. In the library only some 4.2% were active in any assay of this set; here they are far more common. The call rests on the fitted dose curve; in most records, active means well fitted curve in the direction sought with a large enough effect; inconclusive means small, poorly fitted or top-dose-only effect, or another doubt; inactive means no such curve, though single readings can be large; an effect the other way counts as inactive or inconclusive.

SMILES	Sfp PPTase inh	12-LOX inh	PLK1 PBD inh	VDR inhibitor
CCOC(=O)n1c(=O)n(Cc2cccc(C)c2)c2ccccc21	i	i	12µM	?
COc1ccc(NC(=O)c2ccc(-c3ccc(-c4noc(C)n4)cc3C)cc2)cc1OCCN(C)C	79.4µM	?	nt	i
COc1ccc(NC(=O)CC2Sc3ncnn3C2=O)cc1 (stereo not given)	44.7µM	i	?	i
NS(=O)(=O)c1ccc(NC(=S)NC(=O)c2ccc(Br)o2)cc1	56.2µM	i	21.2µM	i
Cc1nn(-c2ccccn2)c2nc(-c3cccs3)cc(C(=O)N3CCOCC3)c12	i	i	11.9µM	?
CC(C)(C)c1ccc(OC(=O)Cn2c(C(F)(F)F)nc3ccccc32)cc1	i	i	?	i
COC(=O)c1c(N(S(C)(=O)=O)S(C)(=O)=O)sc2c1CCN(c1ncc(C(F)(F)F)cc1Cl)C2	56µM	?	i	i
CN1CCc2c(sc3c2C(=O)NC(c2ccco2)N3)C1 (stereo not given)	i	i	i	i
CSc1ncccc1C(=O)NNC(=O)c1csc(N2CCOCC2)n1	nt	i	i	nt
CCc1ccc(C(=O)N2CCCC2)s1	i	i	i	i
COc1cccc(NC(C)c2nc3scc(-c4cccs4)c3c(=O)[nH]2)c1 (stereo not given)	nt	i	nt	nt
Cc1nn(CC(=O)N(C)C2CCS(=O)(=O)C2)c(C)c1[N+](=O)[O-] (stereo not given)	nt	i	i	i
Cn1c(=O)c2[nH]c(SCCN3CCOCC3)nc2n(C)c1=S	nt	32µM	27µM	28µM
Cc1nc2sc(C(c3ccco3)N3CCN(C(c4ccccc4)c4ccccc4)CC3)c(O)n2n1 (stereo not given)	7.9µM	?	i	i
CCc1c(CN2CCN(c3ccccc3F)CC2)csc1C	nt	?	nt	i
COc1cc(C2NC(=O)C(C#N)=C(S)N2c2ccc(C)cc2)ccc1OC(C)C (stereo not given)	?	?	?	28µM
CCCc1nc(SCc2cc(=O)c3ccc(C)c(C)c3[nH]2)n[nH]1	nt	i	nt	i
S=C1NCCNC(=S)NCCOCCOCCN1	i	i	27µM	i
CCOC(=O)c1c(-c2ccc(-c3ccccc3)cc2)csc1NC(=O)CCN1CCOCC1	i	i	i	i
NC(=O)C1CCN(C(=S)c2ccc(-c3ccc(Br)cc3)o2)CC1	16µM	i	12µM	i
CCSc1nc(-c2ccccc2)c(-c2ccccc2)n1CC(O)CO (stereo not given)	i	i	i	i
N#Cc1ccc(C(=O)NC2(c3ccc(Br)cc3)CC2)cc1	nt	i	nt	nt
Clc1cc(Cl)cc(NCc2nnc3n2CCCCC3)c1	nt	i	nt	nt
CCOc1ccc(C2C(C(=O)OC)=CN(CCOC)C=C2C(=O)OC)cc1	i	i	i	i
Cc1ccccc1-c1nc2c3ccccc3nc(=S)n2[nH]1	i	i	i	i
SMILES	Sfp PPTase inh	12-LOX inh	PLK1 PBD inh	VDR inhibitor
COc1ccc(N2CCN(CC(=O)Nc3cc(C)cc(C)c3)CC2)cc1	i	i	i	i
CCOC(=O)c1c(S(=O)(=O)N2CCC(C(=O)NCc3ccc(F)cc3)CC2)c(C)n(C)c1C	nt	i	nt	i
Clc1ccc(CNCCCSc2ncccn2)cc1Cl	i	i	i	i
Cc1ccc(S(=O)(=O)N(C)CC(=O)OCC(=O)NC(=O)Nc2ccc3c(c2)OCCO3)cc1	i	i	27µM	?
CCN(C(=S)Nc1ccc(Oc2ccccc2)cc1)c1ccccc1	i	50µM	i	i
CCOC(=O)c1sc(N)c(C(=O)OCC)c1C	i	?	i	i
Brc1cccc(CSc2nnc(-c3ccncc3)o2)c1	i	i	i	i
CC(C)CCNC(=O)C(c1ccc(O)cc1)N(C(=O)C1COc2ccccc2O1)c1cccc(O)c1 (stereo not given)	i	?	19µM	i
Cc1cc(O)c(C(C[N+](=O)[O-])c2ccc(Cl)cc2)c(=O)o1 (stereo not given)	i	?	i	i
Cn1c(-c2sc3ccccc3c2Cl)n[nH]c1=S	i	14µM	i	i
Cc1cc(C(=O)CN2C(=O)c3cccc(N)c3C2=O)c(C)n1Cc1cccs1	i	i	3.4µM	i
CC(C)C(NC(=O)c1ccc(C(C)(C)C)cc1)C(=O)N1CCC(C(N)=O)CC1 (stereo not given)	nt	i	i	i
Cc1ccccc1OC1=NS(=O)(=O)c2ccccc21	i	?	30µM	i
Cc1noc(C)c1C(=O)OCC(=O)N(C)C1(C#N)CCCCC1	nt	i	i	i
COc1cccc(OC)c1C(=O)Nc1ccc(-c2nc3ncccc3o2)cc1	nt	i	nt	i
O=C(Nc1ccc(NC(=O)c2ccccc2)nc1)c1ccncc1	i	i	17µM	?
Cc1ccc(-c2nn(-c3ccccc3)cc2C=O)o1	40µM	?	i	i
Cc1cc2oc(C(=O)Nc3cccc4cccnc34)c(C)c2cc1C	nt	i	nt	nt
CCCOC(=O)c1ccc(O)c(OC)c1	i	i	i	i
O=C(NCCc1ccc(Cl)cc1)c1ccc2c(=O)[nH]c3c(C(=O)NCC4CCCO4)sc(=S)n3c2c1 (stereo not given)	nt	50µM	nt	nt
Fc1ccc(Nc2ncncc2-c2ccccc2C(F)(F)F)cc1	79.4µM	?	nt	?
O=C(O)COc1ccccc1/C=N/n1c(C2CCCCC2)n[nH]c1=S	50.1µM	i	?	?
Cc1cccc(NC(=O)c2n[nH]c(=O)c3ccccc23)c1	nt	i	nt	nt
NC(=O)CC(NC(=O)c1ccccc1)c1ccc(NCc2ccc(F)c(F)c2)c([N+](=O)[O-])c1 (stereo not given)	i	i	i	i
CCN(CC)C(=S)S	45µM	nt	nt	?
SMILES	Sfp PPTase inh	12-LOX inh	PLK1 PBD inh	VDR inhibitor
O=C1c2c(nc(CNc3cccc(F)c3)n2Cc2ccccc2)NCCN1CCN1CCCCC1	nt	i	nt	nt
OCc1ccccc1SSc1ccccc1CO	nt	?	0.27µM	8.9µM
CCCCOC(=O)Nc1sc2c(c1C(=O)OC)CCC2	50µM	i	i	i
O=S(=O)(O)Sc1ccccc1	nt	?	6µM	nt
CCN(CC)c1ccc(CNc2nc3ccccc3n2CCN2CCOCC2)cc1	i	i	i	i
CCOC(=O)C1CCCN(C(=O)Cn2ncc3c(C)n(Cc4ccccc4F)c(C)c3c2=O)C1 (stereo not given)	nt	i	nt	i
O=C(O)C1CCC(NSc2ccccc2[N+](=O)[O-])CC1 (stereo not given)	i	i	2.38µM	28.2µM
CCCCCCN1C[C@@H](O)[C@H](n2cc(-c3ccc(F)cc3)nn2)C[C@@H]1c1ccc(OC)cc1	nt	i	i	nt
COc1cccc(-c2nnc(NC(=O)CCS(=O)(=O)c3ccc(F)cc3)o2)c1	nt	i	i	nt
